Data reported in PubChem BioAssay.
Calls of active or inactive are those of the source. No rule for the calls is given here.

The compounds below were run on Aerobactin synthetase IucA (Klebsiella pneumoniae hvKP1) (assay: IucA enzyme inhibition, primary screen, biochemical, Spectrum library (AID 1346200;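 also: 100% = wells without compound and 0% = wells lacking enzyme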)). Details: malachite green pyrophosphate, A620, at 8 µM, active compounds read low.

Q: How did the activity remaining turn out when `COc1ccc(-c2cc(=O)c3c(O)cc(O[C@@H]4O[C@H](CO[C@H]5O[C@H](C)[C@@H](O)[C@H](O)[C@@H]5O)[C@@H](O)[C@H](O)[C@H]4O)cc3o2)cc1O` was run?
A: 90.7% (inactive)

Q: `NCC(O)CC(=O)O` (stereo not given) was tested. Which activity remaining did it give?
A: 98.6% (inactive)

Q: `O=c1cc(-c2ccc(O)c(O)c2)oc2ccccc12` was tested. Which activity remaining did it give?
A: 88.4% (inactive)

Q: With `C[C@H]1O[C@H](O[C@H]2[C@H](O)[C@@H](O)[C@@H](O[C@H]3[C@H](O)[C@@H](O)C(O)O[C@@H]3CO)O[C@@H]2CO)[C@H](O)[C@@H](O)[C@@H]1N[C@H]1C=C(CO)[C@@H](O)[C@H](O)[C@H]1O` (stereo not given in full) as the compound, how does the activity remaining read?
A: 107% (inactive)

Q: How did the activity remaining turn out when `C[C@@H]1[C@H]2[C@H](O[C@@H]3O[C@H](CO)[C@@H](O)[C@H](O)[C@H]3O)OC=C(C(=O)O)[C@H]2C[C@@H]1O` was run?
A: 120% (inactive)

Q: With `O=c1cc[nH]c(=S)[nH]1` as the compound, how does the activity remaining read?
A: 97.7% (inactive)

Q: `CCC(C(=O)O)c1ccccc1` (stereo not given) was tested. Which activity remaining did it give?
A: 123% (inactive)

Q: How did the activity remaining turn out when `C[C@@H]1CC[C@H]2[C@@H](C)C(O)O[C@@H]3OC4(C)CC[C@@H]1[C@]32OO4` (stereo not given in full) was run?
A: 106% (inactive)

Q: For `COC(=O)CCC(C)[C@H]1CCC2C3C(C[C@H](O)[C@@]21C)[C@@]1(C)CC[C@@H](O)C[C@H]1C[C@H]3O` (stereo not given in full), which activity remaining is on record?
A: 105% (inactive)

Q: How did the activity remaining turn out when `CN[C@@H]1C(OC2[C@H](O[C@H]3[C@H](O)[C@@H](O)[C@H](N=C(N)N)[C@@H](O)[C@@H]3N=C(N)N)OC(C)[C@]2(O)CO)OC(CO)C(O)C1O` (stereo not given in full) was run?
A: 111% (inactive)

Q: With `C=Cc1c(C)/c2[n-]/c1=C\c1[n-]c(c(CC)c1C)/C=c1\[n-]c3c(c1C)C(=O)C(C(=O)[O-])C=3c1[n-]c(c(C)c1CCC(=O)[O-])\C=2.[Cu].[Na+].[Na+]` (stereo not given) as the compound, how does the activity remaining read?
A: 77.9% (inactive)

Q: With `COc1ccc(-c2coc3cc(O)ccc3c2=O)cc1` as the compound, how does the activity remaining read?
A: 109% (inactive)

Q: With `C[C@@H]1O[C@@H](OC[C@H]2OC(Oc3c(-c4ccc(OCCO)c(OCCO)c4)oc4cc(OCCO)cc(O)c4c3=O)[C@H](O)[C@@H](O)[C@@H]2O)[C@H](O)[C@H](O)[C@H]1O` (stereo not given in full) as the compound, how does the activity remaining read?
A: 121% (inactive)

Q: For `N[C@@H]1[C@@H](O)[C@H](O)[C@@H](CO)O[C@H]1O`, which activity remaining is on record?
A: 80.8% (inactive)

Q: With `CC(C)NCC(O)COc1cccc2ccccc12` (stereo not given) as the compound, how does the activity remaining read?
A: 105% (inactive)

Q: For `CN(C)CC/C=C1/c2ccccc2COc2ccccc21`, which activity remaining is on record?
A: 99.3% (inactive)

Q: `Cc1ccc2c(c1)CC[C@H]1CC(=O)CC[C@]21C` was tested. Which activity remaining did it give?
A: 112% (inactive)

Q: With `O=c1[nH]cnc2nc[nH]c12` as the compound, how does the activity remaining read?
A: 89.8% (inactive)

Q: With `COC(=O)Nc1nc2ccc(C(=O)c3ccccc3)cc2[nH]1` as the compound, how does the activity remaining read?
A: 104% (inactive)

Q: With `O=C(Nc1ccc(C(=O)O)c(O)c1)c1ccccc1` as the compound, how does the activity remaining read?
A: 89.3% (inactive)

Q: For `CC[C@@H](CO)NCCN[C@@H](CC)CO`, which activity remaining is on record?
A: 102% (inactive)

Q: With `C[C@H]1CC[C@@H](C(C)(C)O)CC2=C1CC[C@@H]2C` as the compound, how does the activity remaining read?
A: 102% (inactive)

Q: With `COc1ccc(-c2cc(=O)c3c(OC)c(OC)c(OC)c(OC)c3o2)cc1` as the compound, how does the activity remaining read?
A: 121% (inactive)

Q: Which activity remaining does the source give for `CO[C@H]1C[C@H](O[C@H]2[C@H](C)[C@@H](OC3O[C@H](C)C[C@H](N(C)C)[C@H]3O)[C@@H](C)C[C@]3(CO3)C(=O)[C@H](C)[C@@H](O)[C@@H](C)[C@@H](C)OC(=O)[C@@H]2C)O[C@@H](C)[C@@H]1O` (stereo not given in full) here?
A: 107% (inactive)

Q: Which activity remaining does the source give for `CC1(C)CCCC2(C)C3C1[C@@H](O)C2(C)C[C@H]3O` (stereo not given in full) here?
A: 105% (inactive)

Q: Which activity remaining does the source give for `CN(C)CCOC(c1ccccc1)c1ccccc1` (tested in a mixture with another compound) here?
A: 117% (inactive)

Q: How did the activity remaining turn out when `Nc1ccc(S(=O)(=O)Nc2ncccn2)cc1` was run?
A: 120% (inactive)

Q: For `Oc1c(Cl)cc(Cl)c(Cl)c1Cc1c(O)c(Cl)cc(Cl)c1Cl`, which activity remaining is on record?
A: 118% (inactive)

Q: With `CC12CCC3C(CC3(C)C)C(C)(CCC1=O)O2` (stereo not given) as the compound, how does the activity remaining read?
A: 119% (inactive)

Q: How did the activity remaining turn out when `CC[C@H](C)C(=O)O[C@H]1C[C@@H](C)C=C2C=C[C@H](C)[C@H](CC[C@@H]3C[C@@H](O)CC(=O)O3)[C@H]21` was run?
A: 119% (inactive)

Q: With `C/C=C/C(=O)N(CC)c1ccccc1C` as the compound, how does the activity remaining read?
A: 112% (inactive)

Q: How did the activity remaining turn out when `CC(=O)Nc1cccc(O)c1` was run?
A: 120% (inactive)

Q: `CC1=CC2C(CC1=O)C(C)=CCC2C(C)C` (stereo not given) was tested. Which activity remaining did it give?
A: 104% (inactive)

Q: With `CC(C)CCCC(C)[C@H]1CCC2C3CC[C@H]4CC(=O)CC[C@]4(C)C3CC[C@@]21C` (stereo not given in full) as the compound, how does the activity remaining read?
A: 102% (inactive)

Q: For `COc1cc([C@@H]2c3cc4c(cc3C(OC3O[C@@H]5COC(C)O[C@H]5[C@H](O)[C@H]3O)C3COC(=O)[C@@H]32)OCO4)cc(OC)c1O` (stereo not given in full), which activity remaining is on record?
A: 102% (inactive)

Q: `COC(=O)c1c(OC)cc2c(c1C)Oc1c(Cl)c(OC(C)=O)c(Cl)c(C)c1C(=O)O2` was tested. Which activity remaining did it give?
A: 98.6% (inactive)

Q: How did the activity remaining turn out when `CCOC(=O)C(C)(N)Cc1ccc(O)c(O)c1` (stereo not given) was run?
A: 105% (inactive)

Q: How did the activity remaining turn out when `CC(=O)OCC(CCn1cnc2cnc(N)nc21)COC(C)=O` was run?
A: 121% (inactive)

Q: Which activity remaining does the source give for `CC1=C(/C=C/C(C)=C/C=C/C(C)=C/C=C/C=C(C)/C=C/C=C(C)/C=C/C2=C(C)CCCC2(C)C)C(C)(C)CCC1` here?
A: 123% (inactive)

Q: `CC1(C)CC[C@]2(C)CC[C@]3(C)C(=CCC4[C@@]5(C)CC[C@H](O)C(C)(C)C5CC[C@]43C)C2C1` (stereo not given in full) was tested. Which activity remaining did it give?
A: 121% (inactive)
